As a reminder, the Inhibition is the drop in the measured response relative to a control, in per cent. Read a high Inhibition as strong suppression.

The structures appear in SMILES notation.

Our source for the Inhibition values is ChEMBL document CHEMBL1157539, “Thousands of chemical starting points for antimalarial lead identification” (Nature, 2010).

Holding throughout (type): functional
For assay [1], the system named is Plasmodium falciparum. In words: GSK_TCMDC: Inhibition of Plasmodium falciparum 3D7 in whole red blood cells, using parasite LDH activity as an index of growth. Test compounds present at 2uM.
Assay [2] concerns Plasmodium falciparum. As to the kind of experiment: GSK_TCMDC: Inhibition of Plasmodium falciparum Dd2 in whole red blood cells, using parasite LDH activity as an index of growth. Test compounds present at 2uM.
Another assay deals with HepG2. In words: GSK_TCMDC: Percent inhibition of human HepG2 cell line. Test compounds present at 10uM.

`COCCNc1nc(N2CCC(CNC(=O)c3ccc(-c4ccc(C(=O)N(C)C)cc4C)cc3)CC2)nc2cc(OC)c(OC)cc12`: the Inhibition with Plasmodium falciparum [1] is 98%; in the assay with Plasmodium falciparum [2], 97%; with HepG2 it was 12%.
In the same order, the values of `COc1ccc2nccc(N(C)CC3(O)CCN(CCc4ccc5c(c4)OCCO5)CC3)c2n1.Cl` are 100%, 96% and 15%.
Taken in the same sequence, the figures for `CCCNc1nc(Nc2ccccc2C)nc2ccccc12` were 95%, 64% and 13%.
As to `COc1cc(NC(=O)c2ccc(-c3ccccc3)cc2)ccc1OCCCN1CCC(c2ccccc2)CC1.Cl`, the Inhibition with Plasmodium falciparum [1] was 100%; in the assay on Plasmodium falciparum [2], 30%; in the assay on HepG2, 46%.
For `COc1ccc(C(O)CNC(C)CCc2ccccc2)cc1C(F)(F)F.Cl` (stereo not drawn), the Inhibition in the assay on Plasmodium falciparum [1] worked out at 99%; in the assay on Plasmodium falciparum [2], 100%; with HepG2, 3%.
Taken in the same sequence, the figures for `CC(C)c1ccc(CN2CCC(NC(=O)c3ccc(-c4cccc(Cl)c4)s3)CC2)cc1.O=C(O)C(F)(F)F` were 82%, 6% and 50%.
In the case of `Fc1ccc2[nH]c(-c3cccc(-c4cccc(CNCc5ccccc5)c4)c3)nc2c1.O=C(O)C(F)(F)F`, the Inhibition with Plasmodium falciparum [1] stood at 100%; in the assay on Plasmodium falciparum [2] it was 52%; in the assay on HepG2, 24%.
Taken in the same sequence, the figures for `Cc1cc(NC(=O)c2cccs2)ccc1OC1CCN(Cc2ccc(C#N)cc2)C1.O=C(O)C(F)(F)F` (stereo not drawn) were 82%, 61% and 13%.
In the same order, the values of `CC(O)c1cccc(-c2ccc(Nc3ccnc4cc(-c5nccs5)ccc34)cc2)c1.Cl` (stereo not drawn) are 91%, 69% and 31%.
In the same order, the values of `CCCNCc1ccc(-c2ccc(CN(CCOC)C(=O)c3cscn3)cc2)nc1.O=C(O)C(F)(F)F` are 99%, 16% and 13%.
As to `N#Cc1cccc(C(=O)Nc2cccc(-c3ccc(C(=O)Nc4cccnc4)cc3)c2)c1`, the results for the Inhibition with Plasmodium falciparum [1], in the assay on Plasmodium falciparum [2] and in the assay with HepG2 were 89%, 10% and 39%, respectively.
On to `Cc1[nH]c(C)c(-c2ccc(OCc3ccc(F)cc3)cc2)c(=O)c1Br`, for which the Inhibition is 98% in the assay with Plasmodium falciparum [1], 97% with Plasmodium falciparum [2] and 16% with HepG2.
In the same order, the values of `CN(C)CCCNCc1ccc(-c2ccc(CNCCc3ccccc3)cc2)cc1.O=C(O)C(F)(F)F` are 100%, 87% and 61%.
Taken in the same sequence, the figures for `COc1ccc2nccc([C@@H](O)CN3CCC(NC(=O)c4ccc(Oc5ccccc5)cc4)CC3)c2c1` were 82%, 13% and 39%.
As to `CCNc1cc(C(=O)N[C@@H](Cc2ccccc2)[C@H](O)CNCc2cccc(OC)c2C)cc(N2CCCCS2(=O)=O)c1.O=CO`, the Inhibition is on record as 97% in the assay on Plasmodium falciparum [1], 98% in the assay with Plasmodium falciparum [2] and 8% in the assay on HepG2.
In the same order, the values of `Cc1ccc(Nc2nccc(Nc3ccc4c(c3)nc(Nc3cc(C(C)(C)C)on3)n4C)n2)cc1S(C)(=O)=O` are 100%, 99% and 30%.
Turning to `O=C(Nc1cc(F)cc(F)c1)NC1CCN(CCCCCNC(=O)C2CC2c2ccc(Cl)c(Cl)c2)CC1` (stereo not drawn), the figures for the Inhibition in the assay with Plasmodium falciparum [1], in the assay with Plasmodium falciparum [2] and in the assay with HepG2 were 100%, 6% and 49%, respectively.
Taken in the same sequence, the figures for `CC(C)N1CCC(N(Cc2ccc(-c3ccc(C(F)(F)F)cc3)cc2)C(=O)Cn2c(CCc3cccc(F)c3F)cc(=O)c3cn(C)nc32)CC1.O=C(O)C(O)C(O)C(=O)O` were 89%, 78% and 100%.
Taken in the same sequence, the figures for `O=C(Nc1cccc(-c2ccc(CN3CCNCC3)cc2)c1)c1cccc(Cl)c1.O=C(O)C(F)(F)F` were 92%, 4% and 30%.
Taken in the same sequence, the figures for `Cc1nc(N)nc(N)c1-c1ccc(Br)c([N+](=O)[O-])c1` were 95%, 2% and 64%.
Take `O=C1Nc2cccc3c2C1(CCCN1CCC(c2c[nH]c4cc(C(F)(F)F)ccc24)CC1)CCC3` (stereo not drawn): the Inhibition with Plasmodium falciparum [1] turned out to be 89%; with Plasmodium falciparum [2] it was 37%; in the assay with HepG2 it was 91%.
In the same order, the values of `CCc1cn2c3c(cc(C(=O)N[C@@H](Cc4ccccc4)[C@H](O)CNCc4ccccc4C)cc13)N(C)S(=O)(=O)CC2.O=CO` are 98%, 98% and 3%.
For `FC(F)(F)c1ccc2[nH]c(-c3cccc(-c4ccc(CNCCc5ccncc5)cc4)c3)nc2c1.O=C(O)C(F)(F)F`, the Inhibition was found to be 99% in the assay on Plasmodium falciparum [1], 100% with Plasmodium falciparum [2] and 23% in the assay on HepG2.
Taken in the same sequence, the figures for `CNC(=O)Cc1ccc(C(=O)Nc2cccc(-c3cccc(-c4nc5cccc(C)c5[nH]4)c3)c2)cc1` were 96%, 53% and 15%.
Taken in the same sequence, the figures for `CC(C)(CNCc1ccccc1)c1nc(-c2ccc(Cl)c(O)c2)c(-c2ccncc2)[nH]1.Cl` were 100%, 99% and 77%.
Taken in the same sequence, the figures for `Cl.Nc1nc(N)c2c(ccc3nn(Cc4cccnc4)cc32)n1` were 96%, 0% and 41%.
Take `Cl.N#Cc1ccc2c(c1)CCN(CCC1CCC(NC(=O)Nc3ccncc3)CC1)C2` (stereo not drawn): the Inhibition is 85% in the assay with Plasmodium falciparum [1], 3% in the assay with Plasmodium falciparum [2] and 6% in the assay with HepG2.
In the same order, the values of `Cc1cccc2nc(-c3cccc(-c4ccc(NC(=O)C(C)CN(C)C)cc4)c3)[nH]c12` (stereo not drawn) are 100%, 100% and 29%.
Taken in the same sequence, the figures for `O=C(C1CCN(c2nnnn2-c2ccccc2)CC1)N1CCc2ccccc2C1` were 97%, 97% and 0%.
In the same order, the values of `COc1ccc(Nc2ncc3c(-c4cccc(NC(=O)c5ccccc5)c4)c[nH]c3n2)cc1OC` are 100%, 95% and 54%.
`CN1CCN(c2ccc(Nc3c(C(N)=O)cnc4cc(-c5ccoc5)ccc34)cc2C(F)(F)F)CC1.Cl`: the Inhibition in the assay with Plasmodium falciparum [1] is given as 100%; in the assay on Plasmodium falciparum [2], 97%; in the assay with HepG2 it was 13%.
